Compound activity deposited in PubChem by National Center for Advancing Translational Sciences (NCATS).
Only some compounds are listed: those with a hit (about 18% of all), similar ones and a draw of the others.
DT40 TDP1 CPT – DT40-hTDP1 cell growth loss with CPT | chicken DT40 Tdp1-/-;hTDP1 cells + 20 nM CPT, ATP luminescence, 48 h | Potency, µM (titrated, usually from 46.2 µM), hits mostly inhibitors | 12% of 420,000 active; further: nearly all actives have a fitted effect of over 55% in size
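Chicken DT40 Tdp1-/- cells complemented with human TDP1, 400 cells/well, exposed to compounds plus 20 nM camptothecin for at least 48 h at 37 C; viability read as ATP content by CellTiter-Glo luminescence.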
LDHA block – inhibitors of human lactate dehydrogenase A | activity change, % (values are at about 110 or 230 µM) | AID 1347041 | P00338 | purified LDHA, NADH/diaphorase-resazurin fluorescence; active compounds read low | 0.15% of 480,000 active; in the data active means activity change below about -30%; inconclusive means mostly about -25% to -30%
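Enzyme activity of human lactate dehydrogenase 5 (2 nM; 0.06 mM NADH, 0.2 mM pyruvate, 5 min, RT) is measured via a resazurin/diaphorase fluorescence readout of residual NADH.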
Gal4-VP16 FLuc – counter-screen for ROR gamma inhibitors: Gal4-VP16 reporter; Drosophila S2 Gal4-VP16 UAS-luciferase, luminescence, 20 h; Potency, µM (titrated, usually from 53.6 µM), hits mostly inhibitors; 3.5% of 310,000 active;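 further: Gal4-VP16 expression switched on by copper sulfate through the metallothionein promoter; nearly all actives have a fitted effect of over 50% in size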
TDP1 cell noCPT – qHTS for Inhibitors of human tyrosyl-DNA phosphodiesterase 1 (TDP1): qHTS in cells in absence of CPT | DT40 Tdp1-/- hTDP1 cells, no CPT, ATP luminescence, 48 h | 15% of 420,000 active | AID 686978, 2013 | Potency, µM (top dose mostly 46.2 µM), most hits filed as inhibitors; further: nearly all actives have a fitted effect of over 55% in size
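Luminescent ATP content (CellTiter-Glo) served as the growth readout. Knockout chicken DT40 cells expressing human TDP1 were exposed to compounds without camptothecin for a minimum 48 hr at 37 °C.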
RORgamma inh – ROR gamma (mouse) transcription inhibition. P51450. Drosophila S2 Gal4-RORgamma UAS-luciferase reporter, 20 h. Potency, µM (series often up to 53.6 µM), actives largely listed as inhibitors. 5.4% of 310,000 active. AID 2551; further: nearly all actives have a fitted effect of over 60% in size
Target sequence (P51450 whole entry, looked up, the tested form may be a part): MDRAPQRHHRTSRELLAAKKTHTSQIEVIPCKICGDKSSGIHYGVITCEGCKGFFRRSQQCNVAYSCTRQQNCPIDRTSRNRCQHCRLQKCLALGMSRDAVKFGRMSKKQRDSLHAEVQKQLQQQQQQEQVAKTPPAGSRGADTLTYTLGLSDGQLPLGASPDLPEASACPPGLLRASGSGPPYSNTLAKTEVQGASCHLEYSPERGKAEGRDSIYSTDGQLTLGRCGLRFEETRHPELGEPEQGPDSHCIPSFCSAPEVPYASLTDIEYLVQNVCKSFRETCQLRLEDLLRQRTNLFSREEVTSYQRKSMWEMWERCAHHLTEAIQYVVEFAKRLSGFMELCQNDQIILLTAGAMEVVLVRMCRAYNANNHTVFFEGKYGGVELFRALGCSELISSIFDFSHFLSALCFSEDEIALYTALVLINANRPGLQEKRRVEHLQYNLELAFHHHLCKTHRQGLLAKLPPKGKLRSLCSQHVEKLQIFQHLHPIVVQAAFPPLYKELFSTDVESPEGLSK
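Compounds are pin-transferred onto Drosophila Schneider cells expressing a copper-inducible Gal4–ROR gamma transactivation domain fusion. After 1 hr, copper sulfate is added to 700 uM final; luciferase is read 20 hr later.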
IL1B secr inh – inhibitors of inflammasome signaling (IL-1 beta secretion); THP-1 LPS/ATP IL-1B secretion, AlphaLISA, 16 h; active compounds read low; activity change, % at 57.5 µM; 4.7% of 360,000 active; AID 743279; in the data active means activity change below about -50%; inconclusive means mostly about -30% to -49%
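THP-1 cells pretreated 1 hr with compounds (up to 57.5 uM final), then stimulated with LPS (250 ng/mL final) plus ATP (1.25 mM final); secreted IL-1B measured by AlphaLISA after 16 hr, decreased signal indicating inhibition.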
Each line names hits and unclear results; the compound was inactive in the other large screens; ! = not active in a repeat. Unless noted, the call rests on the fitted dose curve; in most records, active means well fitted curve in the direction sought with a large enough effect; inconclusive means small, poorly fitted or top-dose-only effect, or another doubt; inactive means no such curve, though single readings can be large; an effect the other way counts as inactive or inconclusive.

C/C(=N\OC(=O)NC1CCCCC1)c1sc(-c2ccccc2)nc1C	DT40 TDP1 CPT 25.9µM, Gal4-VP16 FLuc inconclusive, TDP1 cell noCPT 20.6µM, RORgamma inh inconclusive, IL1B secr inh inconclusive
O=C(c1cc(-c2ccco2)nc2ccccc12)N1CCCC1	none (no result: DT40 TDP1 CPT, Gal4-VP16 FLuc, TDP1 cell noCPT, RORgamma inh, IL1B secr inh)
CCN1C2=C(C(=O)CCC2)C(c2ccc(O)c(Br)c2)C2=C1CCCC2=O	DT40 TDP1 CPT inconclusive
O=C(NCc1ccccc1)c1cc(C2CCCCN2C(=O)CCCc2ccccc2)on1 (stereo unspecified)	TDP1 cell noCPT inconclusive (no result: Gal4-VP16 FLuc, RORgamma inh)
C[C@@H]1CCC(=O)N(C[C@@H](C)CSc2ccc(Br)cc2)CC1	DT40 TDP1 CPT inconclusive, TDP1 cell noCPT 17.8µM (no result: Gal4-VP16 FLuc, RORgamma inh)
Cc1cc(C)cc(C(=O)NCC(=O)O)c1	none (no result: DT40 TDP1 CPT, Gal4-VP16 FLuc, TDP1 cell noCPT, RORgamma inh, IL1B secr inh)
CC(=O)c1sc2ccccc2c1OC(=O)c1ccc(C(C)(C)C)cc1	none (no result: DT40 TDP1 CPT, Gal4-VP16 FLuc, TDP1 cell noCPT, RORgamma inh, IL1B secr inh)
CCCn1c(=O)n(CC(=O)NCc2nnc3n2CCC3)c2ccccc21	none (no result: DT40 TDP1 CPT, Gal4-VP16 FLuc, TDP1 cell noCPT, RORgamma inh, IL1B secr inh)
COc1ccccc1CNc1nc(-c2ccccc2CN(C)C)nc2ccccc12	DT40 TDP1 CPT 11.6µM, TDP1 cell noCPT 6.51µM, RORgamma inh inconclusive (no result: LDHA block, IL1B secr inh)
O=C(Cn1nc2c(cc1=O)CCCC2)Nc1ccc(Br)cc1F	none (no result: DT40 TDP1 CPT, Gal4-VP16 FLuc, TDP1 cell noCPT, RORgamma inh, IL1B secr inh)
Fc1cccc(-c2nnn3c2nc(Cl)c2ccccc23)c1	DT40 TDP1 CPT 2.59µM, TDP1 cell noCPT 2.59µM
C=C1C(=O)C=C2CN(C(=O)c3ccccc3)[C@@](Cc3ccc(F)cc3)(C(=O)OC)[C@@H]12	DT40 TDP1 CPT 0.16µM, Gal4-VP16 FLuc 1.4µM, TDP1 cell noCPT 0.052µM, RORgamma inh 3.2µM, IL1B secr inh -103
CCN(c1cc(C)cc(C)c1)S(=O)(=O)c1nnc(NC(=O)C2CCCCC2)s1	DT40 TDP1 CPT 20.6µM, TDP1 cell noCPT 11.6µM (no result: Gal4-VP16 FLuc, RORgamma inh, IL1B secr inh)
Cc1cc(C)cc(NC(=O)c2cc(C)n(Cc3cccs3)c2C)c1	DT40 TDP1 CPT 29µM, TDP1 cell noCPT 18µM
COc1ccc(S(=O)(=O)N2CCOC2CNC(=O)C(=O)NCCc2ccc(OC)c(OC)c2)cc1C (stereo unspecified)	DT40 TDP1 CPT inconclusive, TDP1 cell noCPT 16.4µM
CCCCCC(=O)Nc1ccc2ccccc2c1	none
Cc1ccc(C)c(OCCCC(C)(C)C(=O)O)c1	Gal4-VP16 FLuc 20µM!
COc1ccccc1CNc1nc(-c2ccoc2)nc2ccccc12	DT40 TDP1 CPT 14.6µM, Gal4-VP16 FLuc inconclusive, TDP1 cell noCPT 25.9µM, RORgamma inh inconclusive (no result: LDHA block, IL1B secr inh)
COc1ccc(C(=O)O)c(O)c1OC	none (no result: LDHA block, IL1B secr inh)
CN(C)C(=O)c1cccc(-c2cnc3c(NC=O)cc(-c4ccc(N(C)C)cc4)cn23)c1	DT40 TDP1 CPT 18.4µM, TDP1 cell noCPT inconclusive (no result: Gal4-VP16 FLuc, RORgamma inh)
CC(C)(C)NC(=O)CCc1ccc(C#N)cc1	none (no result: DT40 TDP1 CPT, Gal4-VP16 FLuc, TDP1 cell noCPT, RORgamma inh, IL1B secr inh)
O=C(CSC1=Nc2ccccc2CS1)NC1CCCC1	none (no result: DT40 TDP1 CPT, Gal4-VP16 FLuc, TDP1 cell noCPT, RORgamma inh, IL1B secr inh)
CCOc1ccc2[nH]c(=O)c(C(c3nnnn3Cc3ccco3)N3CCC(C)CC3)cc2c1 (stereo unspecified)	TDP1 cell noCPT 26µM
COc1ccc2cc(CN(CC3CCCO3)C(=O)Nc3ccccc3OC)c(=O)[nH]c2c1 (stereo unspecified)	DT40 TDP1 CPT 4.1µM, TDP1 cell noCPT 4.6µM
O=C(O)c1cc(I)ccc1Br	none (no result: DT40 TDP1 CPT, Gal4-VP16 FLuc, TDP1 cell noCPT, RORgamma inh, IL1B secr inh)
CC(C)c1ccc(NC(=O)CN2CCN(C(=O)c3cccs3)CC2)cc1	none (no result: DT40 TDP1 CPT, Gal4-VP16 FLuc, TDP1 cell noCPT, RORgamma inh, IL1B secr inh)
CCOCCCNC(=O)c1ccccc1Sc1ccccc1C#N	none (no result: DT40 TDP1 CPT, Gal4-VP16 FLuc, TDP1 cell noCPT, RORgamma inh, IL1B secr inh)
O=C(N/N=C/c1ccc(F)cc1)c1cc(-c2ccccn2)nc2ccccc12	DT40 TDP1 CPT inconclusive (no result: Gal4-VP16 FLuc, RORgamma inh)
CCCc1cc(=O)[nH]c(SC(C)C(=O)NC2CCCCCC2)n1 (stereo unspecified)	none (no result: DT40 TDP1 CPT, Gal4-VP16 FLuc, TDP1 cell noCPT, RORgamma inh, IL1B secr inh)
CC(C)c1ccc(N2C(=O)CC(NNC(=O)c3ccccc3Cl)C2=O)cc1 (stereo unspecified)	Gal4-VP16 FLuc 3.2µM, RORgamma inh inconclusive (no result: IL1B secr inh)
Fc1cccc(/C=N/Nc2nccnc2Cl)c1	DT40 TDP1 CPT 12µM, TDP1 cell noCPT 15µM
COC(=O)C1=NN(C(=O)c2cccc(Cl)c2)C(O)(C(C)(C)C)C1 (stereo unspecified)	Gal4-VP16 FLuc inconclusive, RORgamma inh 5.01µM
